The text below walks through data of the supplement of paper PMC5641865, “A screen for kinase inhibitors identifies antimicrobial imidazopyridine aminofurazans as specific inhibitors of the Listeria monocytogenes PASTA kinase PrkA” (The Journal of Biological Chemistry, 2017).

± gives the standard deviation of the averaged measurements.
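Also: End-point A600 read in BHI broth at 37 °C with 2% DMSO, inhibition computed as (1 − OD with compound plus ceftriaxone ÷ OD with ceftriaxone only) × 100.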

The subject of this assay is Listeria monocytogenes 10403S. Briefly: growth inhibition relative to ceftriaxone-alone control; higher = stronger potentiation of ceftriaxone growth inhibition. The conditions noted are these: 10 µM; ceftriaxone 1 ug/ml; 12 h.
`CCN(CC)CCNC(=O)c1c(C)[nH]c(/C=C2\C(=O)Nc3ccc(F)cc32)c1C` [Sunitinib Malate (Sutent)]: the growth inhibition was found to be 73.6 ± 12%. As to `O=C(O[C@H]1CN[C@H](C#Cc2cc3ncnc(Nc4ccc5c(cnn5Cc5ccccc5)c4)c3s2)C1)N1CCOCC1`, the growth inhibition is -5.28 ± 15%. In the case of `CO[C@H]1C[C@@H]2CC[C@@H](C)[C@@](O)(O2)C(=O)C(=O)N2CCCC[C@H]2C(=O)O[C@H]([C@H](C)C[C@@H]2CC[C@@H](OCCO)[C@H](OC)C2)CC(=O)[C@H](C)/C=C(\C)[C@@H](O)[C@@H](OC)C(=O)[C@H](C)C[C@H](C)/C=C/C=C/C=C/1C` [Everolimus (RAD001)], the growth inhibition was found to be 27.5 ± 19%.

As to `Cc1ncc(-c2ccnc(Nc3ccc(S(C)(=O)=O)cc3)n2)n1C(C)C`, the growth inhibition stood at 97.4 ± 2.4%. Turning to `CC[C@H](CO)Nc1nc(NCc2ccccc2)c2ncn(C(C)C)c2n1` [Roscovitine (Seliciclib, CYC202)], the growth inhibition was 22.9 ± 22%. In the case of `COc1cc2c(Nc3ccc(NC(=O)c4ccccc4)cc3)ncnc2cc1OCCCN1CCOCC1`, the growth inhibition was determined as 24.9 ± 20%.

`COc1cc(C)c(N(C)C(=O)CN(C)C)cc1Nc1nc(Nc2cccc(F)c2C(N)=O)c2cc[nH]c2n1`: the growth inhibition is -0.447 ± 1%. Turning to `O=c1sn(-c2cccc3ccccc23)c(=O)n1Cc1ccccc1` [Tideglusib], the growth inhibition amounted to 89.5 ± 12%. On to `Cc1ccc([N+](=O)[O-])cc1S(=O)(=O)N(C)/N=C/c1cnc2ccc(Br)cn12`, for which the growth inhibition stood at 2.5 ± 4.3%.
